# Cruzain inh Det: qHTS Assay for Promiscuous and Specific Inhibitors of Cruzain (with detergent); Cruzipain (Trypanosoma cruzi), P25779; purified cruzain, Z-FR-AMC fluorescence, 0.01% Triton; Potency, µM, for the others: max response, negative = inhibition, most hits filed as inhibitors; 200,000 compounds, 0.43% hits; AID 1478, 2009;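 note: plate controls were neutral wells for no effect and buffer without enzyme for full effect; nearly all actives have a fitted effect of over 40% in size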
# Target sequence (P25779 123-467 limits assumed): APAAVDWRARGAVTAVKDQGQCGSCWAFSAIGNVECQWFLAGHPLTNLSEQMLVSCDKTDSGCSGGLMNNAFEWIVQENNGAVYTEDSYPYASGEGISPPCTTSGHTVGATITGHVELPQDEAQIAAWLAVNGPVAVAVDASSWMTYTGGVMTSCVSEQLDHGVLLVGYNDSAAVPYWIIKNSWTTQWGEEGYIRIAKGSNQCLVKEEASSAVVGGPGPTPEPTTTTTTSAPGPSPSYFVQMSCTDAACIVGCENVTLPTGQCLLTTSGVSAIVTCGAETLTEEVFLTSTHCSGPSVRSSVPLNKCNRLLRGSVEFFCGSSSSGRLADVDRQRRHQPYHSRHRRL
#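 Compounds were screened in titration against cruzain (1.5 nM) with 0.01% Triton X-100 to counter colloidal aggregation. Activity was the AMC fluorescence increase over 60 s after adding 2 uM Z-FR-AMC at pH 5.5.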
# Cruzain noTriton: qHTS Assay for Promiscuous and Specific Inhibitors of Cruzain (without detergent); Cruzipain (Trypanosoma cruzi), P25779; purified cruzain, Z-FR-AMC fluorescence, no detergent; Potency, µM, without a hit: max response, negative = inhibition, actives largely listed as inhibitors; 200,000 compounds, 2.3% hits;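 note: plate controls were enzyme without inhibitor for no effect and buffer without enzyme for full effect; nearly all actives have a fitted effect of over 40% in size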
#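 Detergent-free condition (0.00005% Triton X-100) in acetate buffer pH 5.5 with DTT. 1.5 nM enzyme and compound were pre-mixed 15 min, then 2 uM Z-FR-AMC substrate added; reaction progress from fluorescence change between first and third reads (60 s).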
# Starred values were filed as active, the others as inactive; ? = inconclusive; ! = not active in a repeat. This is a sample that favours compounds with a hit; in the whole collection about 2.6% have one here. Calls come from the whole dose curve; as a rule, active = well fitted curve in the direction sought with a large enough effect; inconclusive = small, poorly fitted or top-dose-only effect, or another doubt; inactive = no such curve, though single readings can be large; an effect the other way counts as inactive or inconclusive. Potency is the fitted concentration of half-maximal effect.
SMILES,Cruzain inh Det,Cruzain noTriton
C1=CC2CC1CC2CN1CCN(Cc2ccccc2)CC1 (stereo unspecified),-2%,-1%
CN(C(=O)Cn1cc(S(=O)(=O)N2CCN(c3ccccc3F)CC2)c2ccccc2c1=O)c1ccc(Cl)cc1,-4%,-29%
CN(C)c1ccc(C(CNS(=O)(=O)c2ccc(F)cc2)N2CCOCC2)cc1 (stereo unspecified),-2%,2%
COc1ccc(OC)c2sc(NC(=O)c3ccc(Br)s3)nc12,-5%,16µM*
O=C(CCC1CCCC1)N1CCc2c([nH]c3ccccc23)C1c1ccc(Cl)cc1 (stereo unspecified),4%,7.9µM*
Cc1ccc(Oc2ncnc3sccc23)cc1,-2%,-8%
CC(C)NC(=O)COc1ncnc2sccc12,6%,8%
COc1cc(NC(=O)COC(=O)c2ccccc2F)cc(OC)c1,-2%,4%
O=S(=O)(Nc1ncnc2sc3c(c12)CCC3)c1ccc2ccccc2c1,-5%,32µM*
O=C(Cc1cccs1)Nc1nnc(SCc2cccc3ccccc23)s1,-10%,10%
CCOc1ccc(-c2nnc(SCC(=O)Nc3cc(F)ccc3F)o2)cc1,-7%,10µM*
Cc1ccc(C(=O)c2ccc([N+](=O)[O-])cc2)cc1,2%,-1%
COc1ccc(C2C(C(=O)Nc3ccc(C)cc3C)=C(C)Nc3nc(SC)nn32)cc1OC (stereo unspecified),0%,-4%
CCCN(CCC)CCNC(=O)c1cc2c(=O)n(C)c3ccccc3c2n1C,16µM*,?
O=C(Cc1csc(Nc2nc(=S)[nH]c3ccccc23)n1)NCc1ccccc1Cl,3%,?
CC(C)(C)OC(=O)NCC(=O)NCC(=O)OCc1ccccc1,2%,-3%
Cc1cccc(C)c1OCC(=O)N/N=C/c1cccn1C,-6%,-9%
OC(CNCCC1C=Nc2ccccc21)Cn1c2ccc(Cl)cc2c2cc(Cl)ccc21 (stereo unspecified),-16%,6.3µM*
O=S(=O)(c1ccccc1)N1CCC[C@@]2(CCN(C(c3ccccc3)c3ccccc3)C2)C1,-3%,14%
Cc1ccc(CNC(=O)/C=C/c2ccccc2Cl)cc1,0%,-2%
COc1ccccc1/C=C\C=N\n1c(-c2ccc(Cl)cc2Cl)n[nH]c1=S,-1%,32µM*
O=C1Nc2ccccc2C(O)(C(=O)NCc2ccco2)N1c1ccc(Cl)cc1 (stereo unspecified),3%,-5%
CCOc1ccc(CNC(=O)CC(C)n2nc(C)cc2C)cc1OC (stereo unspecified),2%,2%
O=C(COC(=O)/C=C/c1ccccc1[N+](=O)[O-])Nc1ccc(OC(F)F)cc1,-1%,-21%
CCOc1ccccc1N(CC(=O)N1CCc2ccccc2C1)S(=O)(=O)c1ccccc1,-4%,9%
SMILES,Cruzain inh Det,Cruzain noTriton
S=C(NCc1ccc2[nH]c3c(c2c1)CCCC3)Nc1ccccc1,-10%,32µM*
CCOc1ccc(S(=O)(=O)c2c(C(=O)c3ccc(C)cc3)cnc3cc4c(cc23)OCCO4)cc1,-5%,6.3µM*
COc1ccc(CN2CCCN(CC(=O)Nc3ccc(Br)cc3F)S2(=O)=O)cc1,-6%,-1%
CCOC(=O)c1c(NC(=O)Nc2ccc(Cl)cc2)sc(C)c1C,-1%,25µM*
Cc1ccc2cc(/C=N/NC(=O)[C@H](C)NC(=O)OC(C)(C)C)c(Cl)nc2c1,-1%,2%
CCOC(=O)c1sc(Nc2nc3c(OC)cccc3s2)cc1C,-13%,-2%
COc1ccc(-c2nc3nc(C)cc(Nc4cccc(C(F)(F)F)c4)n3n2)cc1,-1%,25µM*
c1cncc(-c2nc(-c3ccc4c(c3)OCO4)cs2)c1,-12%,-8%
CC(=O)Nc1ccc(/C=N/NC(N)=S)cc1,-17%,11µM*
CC1=C(c2ccc(C)c(C)c2)S(=O)(=O)N=C1N1CCC(C(=O)N2CCCCC2)CC1,3%,?
COc1ccc(-c2c(C#N)c(SCC(=O)Nc3ccc(Br)cc3)nc(C)c2C(=O)Nc2ccccc2)cc1,0%,10µM*
COc1ccc(NC(=O)CCCn2c(=O)c3cccn3c3ccccc32)c(OC)c1,-3%,?
Cc1nc2c(ccc3nc(NC(=O)c4ccc5c(c4)OCCO5)sc32)s1,14µM*,2%
COc1ccc(/C=C\c2onc(C)c2S(=O)(=O)N2CCC(C(=O)Nc3cccc(C)c3C)CC2)cc1,-3%,-20%
O=C1C2=C(Nc3ccccc3SC2c2ccc(C(F)(F)F)cc2)c2ccccc21 (stereo unspecified),-3%,20µM*
O=C(C#Cc1ccccc1)c1cccc([N+](=O)[O-])c1,13µM*,-16%
CCc1nc(N2CCOCC2)c(C#N)c2c1CCCC2,-6%,2%
Cc1nn(-c2ccccc2)c2sc(C(=O)NNC(=O)COc3ccccc3)cc12,2%,-2%
O=C(Nc1cccc(C(F)(F)F)c1)c1ccccc1NC(=O)C1CCCCC1,-5%,0%
CCOC(=O)N1CCC(N2CCN(S(=O)(=O)c3ccc(Cl)cc3)CC2)CC1,11%,-13%
N#Cc1c(-c2ccc(Cl)cc2)c(C#N)c(=O)n(N)c1N,0%,-6%
O=C1CCSc2cccc3cccc(c23)N1,-4%,-7%
O=C(/C=C/c1ccco1)NC(=S)Nc1cccc([N+](=O)[O-])c1,-16%,32µM*
CCOC(=O)c1cc(C)n(CC2CCC(C(=O)Nc3ccc(OCC)cc3)CC2)c1C (stereo unspecified),-3%,14%
CCOC(=O)COc1cccc2c(=O)n(CC(=O)NCc3ccc4c(c3)OCO4)ccc12,-5%,-1%
SMILES,Cruzain inh Det,Cruzain noTriton
Nc1c(C(=O)NCc2ccc(Cl)cc2)sc2nc(-c3ccc(F)cc3)ccc12,13µM*,10µM*
CCOC(=O)c1c(NC(=O)c2cc(C(C)C)on2)sc(C(C)=O)c1C,5%,3%
N#C/C(=C\c1cn(Cc2ccccc2)c2ccccc12)C(=O)NCc1ccco1,-6%,-13%
COCCCn1c(=N)c(C(=O)NCC2CCCO2)cc2c(=O)n3cccc(C)c3nc21 (stereo unspecified),25µM*,?
COc1ccc(C(C(=O)NC2CCCC2)N(C(=O)c2snc(-c3ccc(F)cc3)c2N)c2ccc(OC)cc2)cc1 (stereo unspecified),2%,25µM*
CCc1ccc(C2Sc3ccccc3NC3=C2C(=O)c2ccccc23)cc1 (stereo unspecified),-8%,?
CCOC(=O)c1c(NC(=O)c2ccccc2N(C)S(=O)(=O)c2ccccc2)sc2c1CCCC2,-2%,20µM*
Cc1cc(C(=O)Nc2cnn(Cc3ccc(Cl)cc3Cl)c2)no1,-3%,-4%
c1ccc(-c2ccc(-c3csnn3)cc2)cc1,4%,20µM*
CN1CCN(c2nc3c(S(=O)(=O)c4ccccc4)nnn3c3ccsc23)CC1,-1%,19%
Cc1ccc(-c2nnc3n2N=C(c2ccccc2)CS3)cc1,-1%,-17%
Cc1cc(C)cc(NC(=S)N2CCN(CCO)CC2)c1,-2%,4%
COc1cc2ccc(=O)oc2cc1O,25µM*!,32µM*
CCCCCOc1ccccc1Cn1c(=O)oc2ccc(C)cc21,-8%,-15%
CC(=O)Nc1ccc(S(=O)(=O)NC(CC(=O)NCCCN2CCOCC2)C(C)C)cc1 (stereo unspecified),0%,-7%
CC(C)Sc1nnc([C@@H](N)Cc2c[nH]c3ccccc23)o1,-2%,7%

# High-throughput results from PubChem BioAssay.
